Source: PubChem BioAssay (NCI)
The panel holds about 83,000 compounds, 20% with a hit somewhere; the sample as a whole holds those more often.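 Percent growth is the endpoint: 0 to 100 indicates growth inhibition (40 means 60% inhibition), 0 means no net growth, and negative values indicate cell death.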 Values without a mark were called inactive. Activity calls are given as the source filed them.

What follows are molecules tested on MOLT-4 leukemia (assay: NCI-60 one-dose screen, 48 h (100 = growth as untreated, 0 = no growth, -100 = all killed)). Conditions: 10 µM unless noted.
Experimental: Growth inhibition of the MOLT-4 human tumor cell line is measured as a screen for anti-cancer activity. Cells are grown in 96 well plates and exposed to the test compound for 48 hours. Compounds are tested at a single concentration, which is 10^-5 M for most compounds. The reported endpoint is percent growth (GI% or GIPRCNT), where numbers from 0 - 100% represent growth inhibition, and numbers from -100% - 0 represent cell death. For example, a value of 40 represents 60% growth inhibition. A value of 0 means no net growth occurred over the course of the experiment. A value of -40 indicates 40% of cells at the beginning of the experiment died by the end of the experiment. A value of -100 means all cells are dead at the end of the experiment.
NCI-60 Human Tumor Cell Lines Screen was performed using the standard one-dose NCI protocol, which is described in more detail at https://dtp.cancer.gov/discovery_development/nci-60/default.htm.
Compounds with GIPRCNT values below 10 were considered active. Activity score was based on GIPRCNT using the following formula: […]
Score is 0 for GIPRCNT values of 100 or above, 50 for GIPRCNT values of 0, and 100 for GIPRCNT values of -100.

SMILES	growth
N=C(N)N=Nc1ccc(O)cc1	88.4% [100 µM]
Cn1c(/C(C#N)=C/c2ccc3ccccc3c2)cc2ccccc21	19.9%
NS(=O)(=O)c1ccc(CCNC(=O)/C=C/c2ccc(Cl)cc2)cc1	74.6%
CN(C)c1cccc2[nH]c(-c3[nH]ncc3Nc3ccnc(N)n3)nc12	1.65% (active)
O=C1c2ccccc2NC(c2cn(-c3ccccc3)nc2-c2cccs2)N1Cc1ccccc1 (stereo not given)	55.1%
C=C(C)[C@@H]1CC[C@]2(C)[C@H](CC=C3[C@@H]4CC(C)(C)CC[C@]4(C=O)CC[C@]32C)[C@@]1(C)CCCN	35.5%
CC1c2ccccc2N(S(=O)(=O)c2ccccc2)C1C (stereo not given)	75.1%
C=COCCCCCCCCCCCCCCCCCC	96.3%
COC(=O)C(N)CSC(c1ccccc1)(c1ccccc1)c1ccccc1 (stereo not given)	8.4% (active)
CC1=NN(c2ccc(S(=O)(=O)O)cc2Cl)C(=O)C1	123%
N#C/C(=C\c1ccc(-c2cccc(C(F)(F)F)c2)o1)c1nc(-c2ccco2)cs1	93%
Clc1ccc(Cn2cc(-c3nc4ccc(Br)nc4n3Cc3ccc(Cl)cc3)c3cccnc32)cc1	59.3%
CC(=O)N1N=C(c2ccc(C)cc2)CC1c1ccc(Oc2ccc(Br)cc2)cc1 (stereo not given)	71.3%
COC(=O)CCCCCn1c2ccccc2c2c3c(c4c5ccccc5[nH]c4c21)C(=O)N(O)C3=O	-15.6% (active)
COC(=O)C(Cc1ccccc1)n1cc(COc2nc(Cl)nc(Nc3ccc(Cl)cc3)n2)nn1 (stereo not given)	91.3%
CC(C)(C)c1[nH]nc2c1C(c1cc3ccccc3[nH]c1=O)Nc1cc(C(=O)OCc3ccccc3)ccc1N2 (stereo not given)	18%
C=C(C)[C@@H]1CC[C@]2(CN)CC[C@]3(C)[C@H](CC[C@@H]4[C@@]5(C)CCC(=O)NC(C)(C)[C@@H]5CC[C@]43C)[C@@H]12	21.5%
Nc1c(Cl)cc(N=Nc2ccccc2)cc1Cl	90.3%
CC1(C)CC[C@]2(C(=O)NCCNCCN)CC[C@]3(C)C(=CC[C@@H]4[C@@]5(C)CCC(=O)C(C)(C)[C@@H]5CC[C@]43C)[C@@H]2C1	3.49% (active)
O=C1C(=O)c2ccccc2C(O)=C1CCCc1ccc(C2CCCCC2)cc1	29.2%

SMILES	growth
Cc1cc(C=O)c(C)c2c1[nH]c1ccccc12	86.1%
COc1ccc(NC(=O)c2ccoc2COc2ccccc2)cc1	95.6%
CCN1CCN(c2nc(C)cc(N(CCCNc3ccnc4cc(Cl)ccc34)Cc3ccco3)n2)CC1	43.5%
COc1ccc(O)c(-c2cc(-c3ccc(Cl)cc3)c(C#N)c(=O)[nH]2)c1	57.8%
COc1cnc2c(c1)C(=O)c1c-2n(CCCNC2=NCCS2)c(=O)c2cc([N+](=O)[O-])ccc12	-11.3% (active)
c1ccc(CN2C(c3ccccc3)=Nc3ccccc3C2c2c[nH]c3ccccc23)cc1 (stereo not given)	2.6% (active)
CCCCC[C@H]1CC=C2C(=O)C=C[C@@H]2CC=CCCCC(=O)O[C@@H](CCCCC)CC=C2C(=O)C=C[C@@H]2CC=CCCCC(=O)O[C@@H](CCCCC)CC=C2C(=O)C=C[C@@H]2CC=CCCCC(=O)O1	3.57% [8.75 µM] (active)
CCC(CC)C(=O)OC(C)COc1ccc(C(C)(C)C)cc1 (stereo not given)	82.7%
COC1=C(Br)C(=O)C(OC)=C(Br)C1=O	26.4%
CC/C=C\C[C@H]1CC=C2C(=O)C=C[C@@H]2CC=CCCCC(=O)O[C@@H](CCCCC)CC=C2C(=O)C=C[C@@H]2CC=CCCCC(=O)O[C@@H](CCCCC)CC=C2C(=O)C=C[C@@H]2CC=CCCCC(=O)O[C@@H](CCCCC)CC=C2C(=O)C=C[C@@H]2CC=CCCCC(=O)O1	4.01% [7.9 µM] (active)
Cc1cc2nc3c4cc(O)ccc4n(CCN(C)C)c3nc2cc1C	1.9% (active)
O=C1/C(=C\c2ccco2)SC(=S)N1CCc1ccc(O)cc1	82.2%
COc1cnc2c(c1)C(=O)c1c-2n(CCCNC(C)C)c(=O)c2cc([N+](=O)[O-])ccc12	-15.6% (active)
Cc1ccc(-c2nn(Cc3cn(-c4cc(C)nc5ccccc45)nn3)c3ncnc(N)c23)cc1	49.9%
N#C/C(=C\c1ccc(-c2ccccc2)o1)c1nc(-c2ccco2)cs1	98.7%
CC(C)=CCC[C@](C)(O)[C@H]1CC[C@]2(C)[C@@H]1CC[C@@H]1[C@@]3(C)C/C(=C/c4cccc([N+](=O)[O-])c4)C(=O)C(C)(C)[C@@H]3CC[C@]12C	67.5%
CCOc1ccc(NC(=O)c2ccccc2-c2ccccc2C(=O)O)cc1	83.6%
COc1ccc(/C(=C\c2ccc3c(c2)OCO3)C(=O)Nc2nc3ccccc3s2)cc1OC	74.4%
COc1cccc(-c2nn(-c3ccccc3)cc2-c2ccnc(NCCCNS(=O)(=O)c3ccccc3)c2)c1	8.92% (active)
COc1ccc(C2c3ccccc3NC(=O)N2C2CCN(C)CC2)c(OC)c1 (stereo not given)	99.5%
